Screens as filed in PubChem BioAssay.
PAFAH2 FP inh = PAFAH2 enzyme inhibitors, primary screen, biochemical, fluorescence polarization, human; recombinant PAFAH2, FP-rhodamine activity probe; inhibition, % at 3.39 µM; 340,000 tested, 0.99% active; AID 492956, 2010;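 active means inhibition above the mean over all tested compounds plus 3 SD, cut at about 30% in these data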;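 further: inhibitors block probe labeling of enzyme so polarization drops; 0% = enzyme with DMSO and 100% = wells lacking PAFAH2 protein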
PAFAH1B3 inh = PAFAH1B3 enzyme inhibitors, primary screen, biochemical, fluorescence polarization, human. Platelet-activating factor acetylhydrolase IB subunit alpha1 (Homo sapiens), Q15102. recombinant PAFAH1B3, FP-rhodamine probe. inhibition, % at 3.39 µM. 340,000 tested, 0.28% active. AID 492972, 2010;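 active means inhibition above the screen-wide average of all tested compounds plus 3 SD, cut at about 25% in these data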;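 further: 0% = enzyme with DMSO only and 100% = wells lacking PAFAH1B3 protein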
Target sequence (Q15102 whole entry, looked up): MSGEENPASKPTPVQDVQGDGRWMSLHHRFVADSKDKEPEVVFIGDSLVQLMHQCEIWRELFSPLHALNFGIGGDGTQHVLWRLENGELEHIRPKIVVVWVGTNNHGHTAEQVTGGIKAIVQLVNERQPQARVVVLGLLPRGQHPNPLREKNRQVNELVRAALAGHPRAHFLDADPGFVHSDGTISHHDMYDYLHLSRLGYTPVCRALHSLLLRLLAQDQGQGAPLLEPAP
pPAFAH inh = pPAFAH enzyme inhibitors, primary screen, biochemical, fluorescence polarization, human. Platelet-activating factor acetylhydrolase (Homo sapiens), Q13093. recombinant pPAFAH, FP-rhodamine probe fluorescence polarization. inhibition, % at 3.39 µM. 330,000 tested, 1.5% active;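 active means inhibition above the mean inhibition across the screen plus 3 SD, cut at about 25% in these data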;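 further: inhibitors block binding of the rhodamine activity-based probe so polarization drops; 0% = enzyme with DMSO and 100% = wells lacking pPAFAH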
LYPLA2 counter = LYPLA2 inhibitors, primary screen, counter-screen for PME1 inhibitor project, biochemical, fluorescence polarization, FP-Rh probe ABPP. 320,000 tested, 0.38% active. inhibition, % at 5.9 µM. Acyl-protein thioesterase 2 (Homo sapiens), O95372. recombinant LYPLA2;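 active means inhibition above the screen-wide mean plus 3 SD, limit set per campaign, cut at about 26% in these data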;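 further: 0% = LYPLA2 with DMSO and 100% = wells lacking LYPLA2 enzyme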
LYPLA1 counter = LYPLA1 inhibitors, primary screen, counter-screen for PME1 inhibitor project, biochemical, fluorescence polarization, FP-Rh probe ABPP | Acyl-protein thioesterase 1 (Homo sapiens), O75608 | recombinant LYPLA1 | inhibition, % at 5.9 µM | 320,000 tested, 0.16% active | AID 2174, 2009;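 active means inhibition above the mean of all tested compounds plus 3 SD, set per campaign, cut at about 14% in these data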;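 further: inhibitors block serine hydrolase probe labeling of LYPLA1 so polarization falls; 0% = enzyme with DMSO and 100% = wells lacking LYPLA1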
Target sequence (O75608 whole entry, looked up): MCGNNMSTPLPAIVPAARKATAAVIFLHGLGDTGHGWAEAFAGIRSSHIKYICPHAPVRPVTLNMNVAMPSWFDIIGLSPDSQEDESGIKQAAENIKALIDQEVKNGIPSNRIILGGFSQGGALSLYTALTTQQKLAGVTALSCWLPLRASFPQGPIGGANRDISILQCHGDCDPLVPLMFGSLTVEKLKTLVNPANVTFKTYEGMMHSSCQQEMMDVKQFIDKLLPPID
PAFAH1B2 FP inh = PAFAH1B2 enzyme inhibitors, primary screen, biochemical, fluorescence polarization, human; Platelet-activating factor acetylhydrolase IB subunit alpha2 (Homo sapiens), P68402; recombinant PAFAH1B2, FP-rhodamine activity probe; inhibition, % at 3.39 µM; 340,000 tested, 1.2% active; AID 492953, 2010;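 active means inhibition above the mean of all tested compounds plus 3 SD, cut at about 24% in these data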;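 further: 0% = enzyme with DMSO and 100% = wells lacking PAFAH1B2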
Target sequence (P68402 whole entry, looked up): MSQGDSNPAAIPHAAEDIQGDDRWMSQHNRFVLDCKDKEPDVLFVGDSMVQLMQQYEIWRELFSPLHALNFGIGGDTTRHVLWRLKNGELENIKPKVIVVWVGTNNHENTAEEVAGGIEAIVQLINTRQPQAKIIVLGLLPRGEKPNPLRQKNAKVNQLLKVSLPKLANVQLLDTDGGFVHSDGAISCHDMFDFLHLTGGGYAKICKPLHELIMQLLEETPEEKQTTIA
PAFAH2 FP conf = PAFAH2 enzyme inhibitors, confirmation, biochemical, fluorescence polarization, human; shares compounds with PAFAH2 FP inh; recombinant PAFAH2, FP-rhodamine activity probe; inhibition, % at 3.39 µM; 2,300 tested, 65% active;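 active means mean inhibition over three repeats above a set limit taken from the earlier primary screen, cut at about 30% in these data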;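 further: inhibitor blocks binding of rhodamine activity probe so polarization falls; 0% = enzyme with DMSO and 100% = wells lacking PAFAH2 protein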
* hit, by the source's call; / = no result shown. Rows were chosen to be rich in hits. Some 2.9% of all compounds tested hit in one or more screens of this group.

SMILES	PAFAH2 FP inh	PAFAH1B3 inh	pPAFAH inh	LYPLA2 counter	LYPLA1 counter	PAFAH1B2 FP inh	PAFAH2 FP conf
COc1ccccc1NC(=O)COc1ccc(C(=O)OCC(=O)NC(C)(C)C)cc1OC	81.0*	5.3	7.1	1.1	-0.9	0.5	82.6*
COc1ccc(C(=O)OCC(=O)Nc2ccc(F)cc2F)cc1OC	76.2*	4.5	10.2	1.2	1.7	4.5	72.5*
O=C(OCc1nnc(-c2ccccc2)o1)C1=COCCO1	44.3*	0.1	-0.5	-0.4	1.8	4.7	30.8*
COc1ccc(Cl)cc1C(=O)NNC(=O)COC(=O)c1cccs1	10.6	0.1	5.2	/	/	-0.1	/
CC1CCCCC1NC(=O)COC(=O)/C=C/c1ccc2c(c1)OCO2 (stereo unspecified)	78.7*	4.8	11.7	-5.0	-3.0	6.0	84.0*
COc1ccc(NC(=O)COC(=O)CC2CCCCC2)cc1	47.8*	0.5	6.8	-2.3	3.4	-1.6	42.4*
Cc1ccc(S(=O)(=O)NCc2ccncc2)cc1C(=O)NCC(C)C	1.8	3.0	2.7	2.3	5.3	2.0	/
COc1ccccc1N(CC(N)=O)S(=O)(=O)c1ccc(C)cc1	-7.8	2.4	-1.3	2.3	3.9	3.0	/
N/C(Cc1cccc2ccccc12)=N\OC(=O)c1ccc2c(c1)OCO2	81.0*	1.2	4.1	2.2	1.3	-0.6	78.2*
COc1ccc(NC(=O)COc2ccc3oc(=O)cc(C)c3c2)cc1	-2.7	4.2	-2.5	4.8	-0.3	1.7	/
CCNC(=O)COC(=O)c1ccc(-n2nc(C)cc2C)cc1	17.8	5.0	7.0	1.7	3.2	2.5	/
O=C(COC(=O)c1ccco1)NNC(=O)c1ccc(Cl)cc1	10.6	10.6	1.1	/	/	5.0	/
COc1ccc(-n2cc(-c3ccccc3)c3c(N4CC(C)OC(C)C4)ncnc32)cc1 (stereo unspecified)	-10.6	10.9	-1.5	-3.9	-2.9	-2.8	/
Cc1cccc(C)c1NC1=C(Cl)C(=O)OC1OC(=O)c1ccccc1 (stereo unspecified)	30.6*	4.1	-0.8	-0.6	-2.2	3.3	-21.7
CCOC(=O)c1cc(C)n(CCc2ccccc2)c1C	-6.9	-6.0	4.2	0.0	0.8	1.3	/
COc1cccc(OCc2nn3c(=O)c(-c4ccccc4)nnc3s2)c1	-0.5	5.8	/	/	/	1.0	/
Cc1ccc(OCc2n[nH]c(=S)n2N)cc1C	2.6	0.9	-0.6	2.0	-1.1	5.3	/
C=C(C)COc1ccc2c(C)c(C)c(=O)oc2c1OCC(=C)C	37.9*	3.9	8.9	0.9	-1.3	3.1	40.1*
O=C(COC(=O)c1ccc2ncsc2c1)NCc1ccc(Cl)cc1	39.2*	1.8	1.4	-2.2	-0.8	5.1	24.7
Cc1cc(O)c(C(C)C)cc1C1(c2cc(C(C)C)c(O)cc2C)OC(=O)c2ccccc21	-8.1	4.6	-4.6	-14.6	-8.1	-5.4	/
COc1ccc(-c2oc3cc(OC(C)=O)cc(OC(C)=O)c3c(=O)c2OC)cc1	4.2	2.4	/	/	/	0.1	/
CCSC1=NSC2=NC(=O)/C(=C\c3coc4ccccc4c3=O)C(=N)N12	32.6*	6.7	6.7	-11.8	-10.9	11.2	21.0
COc1ccccc1CNc1ccc([N+](=O)[O-])cc1C	/	/	6.1	2.5	-0.1	/	/
Cn1nnnc1SCCNC(=O)C1CCC(=O)N(CCc2ccccc2)C1 (stereo unspecified)	2.1	9.4	0.9	7.1	5.2	2.0	/
Cc1csc(CN(C)C(=O)c2cn(Cc3cccc4ccccc34)nn2)n1	2.8	2.9	2.4	-8.1	-2.6	-1.9	/
SMILES	PAFAH2 FP inh	PAFAH1B3 inh	pPAFAH inh	LYPLA2 counter	LYPLA1 counter	PAFAH1B2 FP inh	PAFAH2 FP conf
CCn1c(SCc2c(Cl)cccc2Cl)nnc1-c1nn(-c2ccccc2)ccc1=O	48.9*	9.4	5.1	0.3	0.7	0.1	25.7
N#CCCc1cccc(CCC#N)c1	-3.5	-3.7	-0.4	3.7	1.1	1.1	/
Cc1cccc(NC(=O)CC2NCCNC2=O)c1 (stereo unspecified)	5.3	4.0	-0.1	4.5	1.2	0.4	/
CC1CCCCC1NC(=O)C1CCC(CNS(=O)(=O)c2ccc(F)cc2)CC1 (stereo unspecified)	3.7	8.4	8.2	2.7	-6.2	5.4	/
CN(C)S(=O)(=O)c1cccc(C(=O)OCC(=O)Nc2ccccc2OC(F)F)c1	33.0*	4.0	11.4	5.5	2.8	5.1	25.2
COC(=O)c1cc(C(=O)OCC(=O)Nc2ccccc2OC(F)F)cc([N+](=O)[O-])c1	-2.0	2.5	16.1	-1.5	4.8	3.5	/
CCN(c1ccc(NC(=O)COC(=O)c2cccs2)cc1)C(C)C	30.1*	5.4	10.7	2.4	-3.0	-5.6	19.1
COC(=O)/C=C1\S/C(=N/NC(=O)c2ccccc2)NC1=O	-4.8	1.7	0.6	6.2	3.3	2.3	/
O=[N+]([O-])c1ccc(N/N=C/c2cccc(O)c2)cc1	-0.8	8.4	19.2	8.2	2.4	-3.8	/
Cc1[nH]c2ccc(C(=O)OCC(=O)Nc3cccc(S(N)(=O)=O)c3)cc2c1C	69.3*	-0.9	1.9	-5.1	-3.4	0.5	64.4*
O=C(COC(=O)c1ccc2ncsc2c1)Nc1ccc(OC(F)(F)F)cc1	73.4*	-1.0	-10.5	/	/	0.3	69.5*
CC(C)CNC(=O)COC(=O)c1ccccc1SCC(=O)NCC(C)C	44.4*	10.7	1.7	1.1	-1.6	1.9	32.0*
COc1cc(C(=O)OCCC(C)C)cc(OC)c1O	9.3	8.4	10.8	3.7	0.3	1.3	/
COc1ccc(C(=O)NNC(=S)NC(=O)c2ccc(F)cc2)cc1Br	/	/	4.5	3.3	0.0	/	/
O=C(OCc1nnc(-c2ccccc2)o1)c1ccc(Cl)cc1	43.0*	0.7	10.0	0.9	0.7	3.6	37.5*
